# PubChem BioAssay (Tox21)
# Where “and” joins values, the source holds several entries; their conditions need not be identical. Equal values may be shown once. Records with an inconclusive call do not appear. A call without a number means that no potency is given here. Some compounds were tested as several samples or in several runs, with calls that do not always agree. Calls of active or inactive are those of the source. Unless noted, calls follow the shape of the dose curve; as a rule, active = well fitted curve in the direction sought with a large enough effect in the repeat runs; inconclusive = weak or mixed curves; inactive = no such curve, though single readings can be large; an effect the other way counts as inactive or inconclusive.
# Columns and labels:
# [1] = target: Aryl hydrocarbon receptor (Homo sapiens) (UniProt P35869); assay: qHTS assay to identify small molecule that activate the aryl hydrocarbon receptor (AhR) signaling pathway (AID 743085); also: nearly all actives have a fitted effect of over 15% in size; also: potency is read from the fitted curve at half-maximal effect;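 as to activation: HG2L7.5c1 human HepG2 liver cells with stably integrated DRE-driven firefly reporter; series mostly up to about 70 µM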
# Sequence of Aryl hydrocarbon receptor (Homo sapiens) (P35869 whole entry, looked up): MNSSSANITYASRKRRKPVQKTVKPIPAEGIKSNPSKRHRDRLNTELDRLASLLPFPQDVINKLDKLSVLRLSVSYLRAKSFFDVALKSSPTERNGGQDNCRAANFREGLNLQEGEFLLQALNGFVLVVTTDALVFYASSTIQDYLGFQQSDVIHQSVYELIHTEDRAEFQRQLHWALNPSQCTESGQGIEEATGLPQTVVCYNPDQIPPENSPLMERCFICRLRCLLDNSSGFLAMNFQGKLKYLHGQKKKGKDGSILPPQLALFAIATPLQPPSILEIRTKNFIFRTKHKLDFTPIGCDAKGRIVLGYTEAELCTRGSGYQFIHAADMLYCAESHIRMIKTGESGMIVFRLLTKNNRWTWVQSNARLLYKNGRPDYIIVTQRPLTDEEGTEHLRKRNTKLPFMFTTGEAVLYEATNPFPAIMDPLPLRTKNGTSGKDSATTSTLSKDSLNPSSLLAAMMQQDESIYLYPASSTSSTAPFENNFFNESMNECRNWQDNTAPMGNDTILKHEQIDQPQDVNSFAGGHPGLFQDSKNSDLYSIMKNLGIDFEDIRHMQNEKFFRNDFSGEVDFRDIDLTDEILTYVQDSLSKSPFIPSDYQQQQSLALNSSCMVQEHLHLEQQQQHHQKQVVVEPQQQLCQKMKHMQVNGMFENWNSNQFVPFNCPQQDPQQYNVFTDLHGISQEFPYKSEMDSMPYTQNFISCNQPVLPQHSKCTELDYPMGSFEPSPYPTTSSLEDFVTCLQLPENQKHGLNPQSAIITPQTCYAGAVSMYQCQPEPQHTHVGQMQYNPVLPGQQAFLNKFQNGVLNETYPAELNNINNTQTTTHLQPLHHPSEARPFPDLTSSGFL
# In short: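 Luminescence (ONE-Glo) from a dioxin-responsive-element luciferase reporter in HG2L7.5c1 HepG2 cells after 24 hr compound exposure at 37C; viability measured by CellTiter-Fluor fluorescence beforehand.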
# [2] = qHTS assay to identify small molecule that activate the aryl hydrocarbon receptor (AhR) signaling pathway - cell viability counter screen (AID 743086); also: nearly all actives have a fitted effect of over 45% in size; also: potency is read from the fitted curve at half-maximal effect
# In short: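 Cytotoxicity counter screen: CellTiter-Fluor signal (30 min, 37 C) in 4000 HepG2 cells/well carrying the DRE-luciferase reporter, following 24 h compound exposure at 37 C.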
# [3] = target: Peroxisome proliferator-activated receptor gamma (Homo sapiens) (UniProt P37231); assay: qHTS assay to identify small molecule agonists of the peroxisome proliferator-activated receptor gamma (PPARg) signaling pathway (AID 743094; active = well fitted activation curve with a large enough effect in the signal ratio in the repeat runs, not every such curve was filed as active; the % refers to the signal ratio)
# Sequence of Peroxisome proliferator-activated receptor gamma (Homo sapiens) (P37231 whole entry, looked up): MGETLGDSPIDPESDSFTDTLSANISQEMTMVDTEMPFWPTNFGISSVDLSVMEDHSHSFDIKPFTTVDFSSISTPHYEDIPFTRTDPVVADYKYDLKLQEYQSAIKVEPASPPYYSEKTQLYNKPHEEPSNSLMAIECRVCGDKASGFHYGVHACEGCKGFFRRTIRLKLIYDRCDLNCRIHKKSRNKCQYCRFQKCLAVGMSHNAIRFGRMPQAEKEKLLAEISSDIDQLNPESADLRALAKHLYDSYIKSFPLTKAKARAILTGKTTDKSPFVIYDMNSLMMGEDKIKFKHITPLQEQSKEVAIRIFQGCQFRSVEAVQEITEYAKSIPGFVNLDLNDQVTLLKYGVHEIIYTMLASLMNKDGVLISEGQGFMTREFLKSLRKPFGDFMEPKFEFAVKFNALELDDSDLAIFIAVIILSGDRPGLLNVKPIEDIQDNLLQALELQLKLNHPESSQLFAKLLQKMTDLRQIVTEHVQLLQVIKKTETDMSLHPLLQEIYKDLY
# In short: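 GeneBLAzer PPARg UAS-bla HEK293H cells were plated, rested 5 h, then exposed to compounds for 17 h at 37C. Beta-lactamase activity was read by LiveBLAzer B/G FRET substrate fluorescence after 1 h at room temperature.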
# [4] = qHTS assay for small molecule agonists of the antioxidant response element (ARE) signaling pathway (AID 743202; active = well fitted activation curve with a large enough effect in the signal ratio in the repeat runs, not every such curve was filed as active; the % refers to the signal ratio; also: potency is read from the fitted curve at half-maximal effect)
# In short: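 Quantitative high-throughput format in HepG2 cells bearing an integrated ARE-beta-lactamase reporter. Compound exposure lasted 16 h at 37 C, and fluorescence was read 2 h after adding LiveBLAzer B/G substrate at room temperature.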
# [5] = qHTS assay for small molecule activators of the heat shock response signaling pathway - cell viability counter screen (AID 743209); also: nearly all actives have a fitted effect of over 50% in size; also: potency is read from the fitted curve at half-maximal effect
# In short: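 HSE-bla HeLa cells plated overnight, then exposed to Tox21 compounds (23 nL in DMSO) for 5 h at 37 C. After the bla reporter read, CellTiter-Glo was added in the same wells and luminescence read after 30 min at room temperature.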
# [6] = qHTS assay for small molecule activators of the heat shock response signaling pathway (AID 743210; active = well fitted activation curve with a large enough effect in the signal ratio in the repeat runs, with a control signal flat, not every such curve was filed as active; the % refers to the signal ratio; also: potency is read from the fitted curve at half-maximal effect;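 as to activation: HeLa cells with beta-lactamase reporter driven by heat shock elements; series mostly up to about 63 µM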)
# In short: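 HeLa HSE-bla cells, overnight plating; cpd in DMSO 5 h, 37 C; LiveBLAzer B/G FRET substrate 2.5 h RT; fluorescence intensity read.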
# [7] = target: Peroxisome proliferator-activated receptor gamma (Homo sapiens) (UniProt P37231); assay: qHTS assay to identify small molecule antagonists of the peroxisome proliferator-activated receptor gamma (PPARg) signaling pathway (AID 743191; calls by dose curve; also: series mostly up to about 63 µM; nearly all actives have a fitted effect of over 30% in size)
# In short: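 Beta-lactamase reporter under UAS control in HEK293H PPARg-bla cells; compound treatment 17 h at 37C. Read-out: fluorescence intensity after 1 h room-temperature incubation with LiveBLAzer B/G FRET substrate.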
# [8] = qHTS assay to identify small molecule antagonists of the peroxisome proliferator-activated receptor gamma (PPARg) signaling pathway - cell viability counter screen (AID 743194); conditions: Potency: co-treated with 50 nM rosiglitazone unless noted; also: nearly all actives have a fitted effect of over 55% in size; also: potency is read from the fitted curve at half-maximal effect
# In short: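 Viability was measured as CellTiter-Glo luminescence in GeneBLAzer PPARg UAS-bla HEK293H cells. These cells had been exposed 17 h at 37 C to compounds together with rosiglitazone at 50 nM final, with the beta-lactamase readout taken in the same wells.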
# [9] = qHTS assay for small molecule agonists of the antioxidant response element (ARE) signaling pathway - cell viability counter screen (AID 743203; calls by dose curve; also: nearly all actives have a fitted effect of over 55% in size; also: potency is read from the fitted curve at half-maximal effect)
# In short: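 ARE-bla HepG2 cells were plated, rested 5 h at 37C/5% CO2, then exposed to compounds in DMSO for 16 h. Viability was read as CellTiter-Glo luminescence after 30 min at room temperature, in the same wells as the ARE screen.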
# [10] = qHTS assay to identify small molecule agonists of the peroxisome proliferator-activated receptor delta (PPARd) signaling pathway - cell viability counter screen (AID 743211); also: nearly all actives have a fitted effect of over 55% in size; also: potency is read from the fitted curve at half-maximal effect
# In short: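 Viability was measured as CellTiter-Glo luminescence (30 min, room temperature) in the same wells as the beta-lactamase readout. GeneBLAzer PPARd UAS-bla HEK293H cells received compound after 5 h plating and were incubated 17 h at 37 C.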
SMILES,Potency [1],Potency [2],Potency [3],Potency [4],Potency [5],Potency [6],Potency [7],Potency [8],Potency [9],Potency [10]
O=C1NCN(c2ccccc2)C12CCN(CC1COc3ccccc3O1)CC2 (stereo not given),inactive,inactive,inactive,inactive,inactive,inactive,–,–,–,–
FC(Cl)(Cl)Cl,inactive,inactive,–,inactive,inactive,inactive,inactive,inactive,–,–
Clc1ccc(COC(Cn2ccnc2)c2ccc(Cl)cc2Cl)cc1 (stereo not given),inactive,15.3 µM (active),inactive,–,36.3 µM (active) and 12.3 µM (active),–,–,20.4 µM (active) and 19.4 µM (active) and 29.8 µM (active),25.5 µM (active) and 19.3 µM (active) and 33.5 µM (active),16.2 µM (active) and 17.3 µM (active) and 21.1 µM (active)
CCCN(CC)CC1COC2(CCC(C(C)(C)C)CC2)O1 (stereo not given),inactive,inactive,–,–,inactive,inactive,–,inactive,inactive,inactive
CCCCOCN(C(=O)CCl)c1c(CC)cccc1CC,inactive,inactive,–,–,inactive,–,–,inactive,48.6 µM (active),–
C[C@]12Cc3nonc3C[C@@H]1CC[C@@H]1[C@@H]2CC[C@@]2(C)[C@H]1CC[C@]2(C)O,inactive,inactive,–,8.41 µM (active),inactive,inactive,–,inactive,inactive,–
CN(C)C(=S)S,inactive,inactive and 21.7 µM (active),–,–,5 µM (active) and inactive and 2.19 µM (active),–,–,inactive,inactive,–
CC(C)(O)c1cnn2c(-c3ccc(F)c(-c4c(F)cccc4C#N)c3)cnc2n1,inactive,inactive,–,–,inactive,–,–,inactive,inactive,–
c1ccc2cc3c(cc2c1)-c1cccc2cccc-3c12,120 nM (active),inactive,–,–,inactive,5.21 µM (active),–,inactive,inactive,inactive
O=C(O)c1cc[c]([Hg][Cl])cc1,inactive,inactive,–,–,–,–,–,38.9 µM (active),54.5 µM (active),49 µM (active)
CCCCCCCCCBr,inactive,inactive,–,inactive,inactive,inactive,–,inactive,–,inactive
CCC[CH2][Sn]([CH2]CCC)([CH2]CCC)[O]C(=O)c1ccccc1,inactive,2.73 µM (active),–,–,1.38 µM (active),–,–,0.49 µM (active),0.273 µM (active),0.616 µM (active)
C[C@@H]1CC[C@@]2(OC1)O[C@H]1[C@@H](O)[C@H]3[C@@H]4CC[C@H]5C[C@@H](O[C@@H]6O[C@H](CO)[C@H](O[C@@H]7O[C@H](CO)[C@@H](O)[C@H](O[C@@H]8OC[C@@H](O)[C@H](O)[C@H]8O)[C@H]7O[C@@H]7O[C@H](CO)[C@@H](O)[C@H](O[C@@H]8O[C@H](CO)[C@@H](O)[C@H](O)[C@H]8O)[C@H]7O)[C@H](O)[C@H]6O)[C@H](O)C[C@]5(C)[C@H]4CC[C@]3(C)[C@H]1[C@@H]2C,inactive,20.5 µM (active),–,–,29.2 µM (active),–,–,23.2 µM (active),–,–
[Cd+2].[Cl-].[Cl-],inactive,2.19 µM (active) and 3.06 µM (active),–,–,–,–,–,1.55 µM (active),692 nM (active) and 545 nM (active),–
O=C1c2ccccc2C(=O)C1C(=O)C(c1ccccc1)c1ccc(Cl)cc1 (stereo not given),inactive,inactive,–,–,–,–,–,11 µM (active),30.6 µM (active),–
CC1(c2ccc(Oc3ccccc3)cc2)OC(=O)N(Nc2ccccc2)C1=O (stereo not given),inactive,inactive,–,0.615 µM (active),34.9 µM (active),–,–,8.76 µM (active),24.5 µM (active),49.3 µM (active)
COc1cc(C=O)cc2c1[C@H](COC(N)=O)[C@]1(OC(C)=O)ON2C[C@H]2[C@@H]1N2C(C)=O,inactive,0.306 µM (active),–,–,2.45 µM (active),inactive,–,inactive,0.154 µM (active),–
[CH3][Hg][Cl],inactive,inactive,–,–,54.8 µM (active),–,–,12.3 µM (active),8.61 µM (active),12.3 µM (active)
Cc1cc(N=Nc2ccccc2C)ccc1N,7.7 µM (active) and 4.33 µM (active),5.45 µM (active) and 2.73 µM (active),–,–,inactive,–,–,inactive,inactive,–
O=[N+]([O-])O.O=[N+]([O-])O.[Cd],inactive,1.93 µM (active),–,–,inactive,–,–,0.155 µM (active),0.611 µM (active),–
C[C@@H]1O[C@@H](O[C@@H]2C=C3CC[C@@H]4[C@H](CC[C@]5(C)[C@@H](c6ccc(=O)oc6)CC[C@]45O)[C@@]3(C)CC2)[C@H](O)[C@H](O)[C@H]1O,inactive,inactive,–,–,0.006 µM (active),–,–,0.0119 µM (active),0.0211 µM (active),–
CN(C)S(=O)(=O)N(SC(F)(Cl)Cl)c1ccccc1,inactive,61.1 µM (active),–,–,–,–,–,3.89 µM (active),8.63 µM (active),–
CC(=O)[O-].CC(=O)[O-].O.O.[Cd+2],inactive,2.69 µM (active),–,–,–,–,–,0.682 µM (active),0.214 µM (active),–
O=c1ssc(Cl)c1Cl,inactive,inactive,–,–,49 µM (active),–,–,38.9 µM (active),24.3 µM (active),49 µM (active)
C[C@@H]1O[C@@H](O[C@H]2C[C@@H](O)[C@]3(CO)[C@H]4[C@H](O)C[C@]5(C)[C@@H](C6=CC(=O)OC6)CC[C@]5(O)[C@@H]4CC[C@]3(O)C2)[C@H](O)[C@H](O)[C@H]1O,inactive,inactive,–,–,20.8 nM (active) and 266 nM (active),inactive,–,13.1 nM (active) and 119 nM (active),6.5 nM (active) and 133 nM (active),46.5 nM (active) and 188 nM (active)
O=C(CBr)c1ccc(O)cc1,inactive,inactive,–,–,–,–,–,inactive,inactive,inactive
CCOC(=O)C1(c2ccccc2)CCN(CCC(C#N)(c2ccccc2)c2ccccc2)CC1,inactive,inactive and 59.6 µM (active),–,–,inactive,–,–,inactive,inactive,–
CCCCCCCCCCCCCCC(Br)C(=O)O (stereo not given),inactive,inactive,–,–,24.5 µM (active),–,–,43.6 µM (active),–,–
c1ccc(OCC2CO2)cc1 (stereo not given),inactive,inactive,–,inactive,inactive,–,–,inactive,–,–
